# FBPA coupling cs = qHTS Assay for Inhibitors of Fructose-1,6-bisphosphate Aldolase from Giardia Lamblia: Coupling assay counterscreen. coupling enzyme system counterscreen, AmpLite Red fluorescence. activity change, negative = inhibition, % at 58.2 µM, hits read low. actives 0.67% (n = 290,000). AID 2472, 2010; in the data active = activity change below about -30%
#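 Activity here indicates interference with the coupling reaction, not aldolase inhibition. Compounds at 57.5 uM final met coupling enzymes for 10 min at RT; substrate and AmpLite Red detection followed, with a 525/598 nm fluorescence read after 20 min.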
# RORg inh = qHTS for inhibitors of ROR gamma transcriptional activity; Drosophila S2 Gal4-RORgamma UAS-luciferase reporter, 20 h; Potency, µM (top dose mostly 53.6 µM), without a hit: top-dose activity change, negative = inhibition, hits mostly inhibitors; actives 5.4% (n = 310,000); also: potency is read from the fitted curve at half-maximal effect; nearly all actives have a fitted effect of over 60% in size
#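 In this cell-based reporter format, copper sulfate (700 uM final) drives Gal4–ROR gamma fusion expression from a metallothionein promoter in Drosophila Schneider cells; compounds preincubated 1 hr, reporter read after 20 hr at ambient temperature.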
# ELG1 repair inh = qHTS screen for small molecules that inhibit ELG1-dependent DNA repair in human embryonic kidney (HEK293T) cells expressing luciferase-tagged ELG1; HEK293T ELG1-luciferase reporter, luminescence, 16 h; DNA damage induced by 5-fluorouridine; Potency, µM (titrated, usually from 46.1 µM), for the others: at the top dose activity change, negative = inhibition, hits mostly inhibitors; actives 2.3% (n = 330,000); also: potency is read from the fitted curve at half-maximal effect; nearly all actives have a fitted effect of over 55% in size
#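 Step one: seed 2,000 cells per well. Step two: pin-transfer compound or DMSO alongside 5-fluorouridine. Step three: incubate 16 hr, 37 °C, 5% CO2. Step four: add ONE-Glo, wait 30 min, read luminescence.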
# TSHR antag = Antagonists of the Thyroid Stimulating Hormone Receptor: HTS campaign | Thyrotropin receptor (Homo sapiens), P16473 | TSHR-expressing cells, TSH-stimulated cAMP HTRF, 2 h; hits give low values | activity change, negative = inhibition, % at 11.5 µM | actives 0.2% (n = 330,000);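 active = activity change below a set negative limit, meaning inhibition stronger than a set level, cut at about -70% in these data; inconclusive = activity change between two set negative limits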
# Target sequence (P16473 whole entry, looked up): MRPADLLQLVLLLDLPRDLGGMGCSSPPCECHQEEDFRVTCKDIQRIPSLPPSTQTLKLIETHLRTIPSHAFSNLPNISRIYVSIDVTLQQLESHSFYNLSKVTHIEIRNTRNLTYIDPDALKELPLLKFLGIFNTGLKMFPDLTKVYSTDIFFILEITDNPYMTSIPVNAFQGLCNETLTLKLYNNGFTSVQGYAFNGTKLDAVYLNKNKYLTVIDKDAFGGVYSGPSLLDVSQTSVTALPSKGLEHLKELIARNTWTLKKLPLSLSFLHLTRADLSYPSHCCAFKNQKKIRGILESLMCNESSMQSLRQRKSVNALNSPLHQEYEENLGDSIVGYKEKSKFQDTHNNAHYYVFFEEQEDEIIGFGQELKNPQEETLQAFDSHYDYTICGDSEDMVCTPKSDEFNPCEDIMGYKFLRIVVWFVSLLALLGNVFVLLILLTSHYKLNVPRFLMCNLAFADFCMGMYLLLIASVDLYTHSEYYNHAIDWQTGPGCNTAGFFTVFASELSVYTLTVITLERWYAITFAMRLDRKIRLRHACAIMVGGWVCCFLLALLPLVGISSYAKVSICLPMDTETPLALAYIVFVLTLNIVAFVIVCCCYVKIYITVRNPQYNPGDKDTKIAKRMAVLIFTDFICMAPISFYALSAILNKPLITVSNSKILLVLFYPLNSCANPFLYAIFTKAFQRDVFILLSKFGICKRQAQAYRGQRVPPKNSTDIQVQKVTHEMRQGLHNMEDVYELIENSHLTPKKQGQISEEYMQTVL
#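 Competitive HTRF cAMP read-out (cryptate anti-cAMP antibody, cAMP-d2; 30 min, room temperature) in freshly harvested TSHR cells. Compounds added before TSH at EC80 (4nM final), followed by 2 hours' incubation at 37 deg C.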
# VP16 counter = VP16 counterscreen qHTS for inhibitors of ROR gamma transcriptional activity | Potency, µM (highest dose often 53.6 µM), without a hit: at the top dose activity, negative = inhibition, usual class: inhibitors | AID 2546, 2010 | actives 3.5% (n = 310,000) | Drosophila S2 Gal4-VP16 UAS-luciferase, luminescence, 20 h;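 also: Gal4-VP16 expression switched on by copper sulfate through the metallothionein promoter; potency is read from the fitted curve at half-maximal effect; nearly all actives have a fitted effect of over 50% in size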
# An asterisk follows results filed as active; ? = inconclusive; · = no result shown; [ ] = dose if it differs, or a comment. An excerpt weighted towards active compounds, which were near 8% of everything screened. Unless noted, calls follow the shape of the dose curve; as a rule, active = well fitted curve in the direction sought with a large enough effect; inconclusive = small, poorly fitted or top-dose-only effect, or another doubt; inactive = no such curve, though single readings can be large; an effect the other way counts as inactive or inconclusive. % is scaled to controls: 0 for no effect and ±100 for the full control effect.
SMILES,FBPA coupling cs,RORg inh,ELG1 repair inh,TSHR antag,VP16 counter
C/C(CC(=O)Nc1ccc(N(C)C)cc1)=N\NC(=O)c1ccc(C(C)(C)C)cc1,-1.1,?,3.9%,-16.0,3.98µM*
CCc1nnc(NC(=O)c2nc(S(=O)(=O)Cc3ccc(C)cc3)ncc2Cl)s1,·,15.8µM*,?,-18.9,11.2µM*
CC1=NN(C(=O)c2ccccc2Br)C(O)(c2ccc(Cl)cc2)C1 (stereo not given),4.2,3.98µM*,-4.8%,-10.2,8.91µM*
COc1ccccc1CNc1cc(-c2ccccc2C)ncn1,-2.4,-2.4%,·,·,-3.4%
COc1ccc(NC(=O)C2CCN(S(=O)(=O)c3ccc4c(c3)NC(=O)C(C)S4)CC2)cc1 (stereo not given),·,?,?,-6.8,?
CNC(=S)N/N=C/c1c(C)cccc1Cl,0.2,2.24µM*,?,-0.7,3.98µM*
CCOC(=O)c1c(-c2ccccc2)csc1NC(=O)CSc1nnnn1C,-3.0,0.0%,4.11µM*,-43.5,-9.4%
Clc1ccc(SCc2nc3ccccc3[nH]2)cc1,-2.6,?,?,-19.7,?
COC(=O)[C@@H](NC(=O)N1CCc2nc(-c3ccccc3)c3c(c2C1)CO[C@@H](C)C3)C(C)C,-0.2,·,·,·,·
Cc1ccccc1NC(=S)N(Cc1ccccc1)Cc1cccs1,1.0,10µM*,-1.9%,-0.2,-8.7%
CC1(COS(N)(=O)=O)CCCCC1,-0.4,?,17.1%,-31.3,1.7%
Cc1ccc(C(C)C)c(OCc2ccc(C(=O)N/N=C/c3ccc(O)cc3O)cc2)c1,-0.3,6.31µM*,?,-16.4,7.08µM*
O=C(Nc1cccc(Cl)c1)c1nc[nH]c1C(=O)NCCN(CCNC(=O)c1[nH]cnc1C(=O)Nc1cccc(Cl)c1)CCNC(=O)c1[nH]cnc1C(=O)Nc1cccc(Cl)c1,·,·,0.8%,-15.2,·
CCC(=O)NC(=S)Nc1ccccc1C(=O)OC,0.7,12.6µM*,8.8%,-7.8,?
O=C1CCCC2=C1C1c3ccccc3C(=O)N1c1ccc(C(=O)c3ccccc3)cc1N2 (stereo not given),-2.0,42.6%,16.4µM*,0.7,-12.7%
O=C(Cn1ncc2c([nH]c3ccccc32)c1=O)NCC1CCN(Cc2ccc(F)cc2)CC1,-3.2,-34.2%,18.0%,-138.4*,-7.1%
O=C(N1CCN(c2ccccc2)CC1)C12CC3CC(CC(C3)C1)C2,5.7,11.9%,0.0%,-14.3,6.6%
COc1ccc2c(c1)CCc1c(C(=O)Nc3c(C)nn(Cc4ccccc4)c3C)noc1-2,-1.8,?,13µM*,-30.6,?
CCOc1ccccc1/C=N/Nc1ccnc(=O)[nH]1,1.9,-30.1%,25.3%,3.9,3.3%
Cc1cccc(NC(=O)c2nc[nH]c2C(=O)NCc2ccccc2)c1,·,·,-13.4%,-10.6,·
O=C(c1ccccc1)c1ccc(C(=O)N2CCN(c3ccc(O)cc3)CC2)cc1,·,·,?,-7.1,·
Cc1ccc(Cl)cc1NC(=O)c1ccccc1OCC(=O)N1CCOCC1,·,19.3%,?,7.4,2.5%
COc1ccc(C2SCCN2S(=O)(=O)c2ccc(F)cc2)cc1OC (stereo not given),-1.1,3.2%,-3.2%,-3.0,-11.3%
Clc1ccc(OCCSCc2nc3ccccc3[nH]2)cc1,4.3,5.01µM*,?,-12.0,5.01µM*
Cc1cc(C)nc(NC(=S)NC(=O)c2ccccc2)n1,1.3,?,10.4%,-2.5,?
SMILES,FBPA coupling cs,RORg inh,ELG1 repair inh,TSHR antag,VP16 counter
COc1ccc2c(c1)C(C)=CC(C)(C)N2C(=O)CN1C(=O)CCC1=O,1.3,-35.2%,7.6%,3.9,0.2%
COCC(=O)N(Cc1nc2sc(C)c(C)c2c(=O)[nH]1)C1CCCCC1,-1.7,-15.0%,6.1%,3.6,8.5%
FC(F)(F)c1cc(-c2ccc(Cl)cc2)nc(NCc2cccnc2)n1,0.4,-38.5%,20.6µM*,-7.3,-11.5%
O=C(CC1S/C(=N/N=C/c2ccco2)NC1=O)Nc1ccccc1 (stereo not given),1.7,-42.9%,-10.3%,-4.6,-15.8%[10 µM]
O=C(CNC(=S)NC(=O)c1ccc(Br)o1)c1ccccc1,1.0,12.6µM*,?,-8.9,?
O=C(Nc1nnc(-c2ccc3c(c2)CCCC3)o1)c1ccccc1,1.1,0.282µM*,?,-9.3,0.1µM*
COc1ccc(C2c3c(ncn(Cc4ccco4)c3=N)Oc3ccc4ccccc4c32)cc1 (stereo not given),2.8,17.8µM*,-7.3%,-7.7,8.91µM*
COc1c(OC(C)=O)ccc(/C=C/c2ccc3cccc(OC)c3n2)c1[N+](=O)[O-],-0.5,?,?,47.6,-16.7%
Cc1nn(-c2nnc(C)c(=O)[nH]2)c(C)c1SCC(=O)Nc1ccc(C(C)C)cc1,6.3,1.12µM*,4.8%,8.3,19.3%
C/C(=N/Nc1nc(C)cc(-c2ccccc2)n1)c1ccco1,0.0,5.01µM*,-25.7%,0.5,17.8µM*
Cc1c(N=Nc2ccc(O)cc2)c(=O)n(-c2ccccc2)n1C,1.6,-6.7%,-2.0%,13.4,1.5%
C/C(CC(=O)Nc1cc(C)ccn1)=N\NC(=O)c1ccc(C(C)(C)C)cc1,-0.6,11.2µM*,0.1%,-6.9,-16.2%
O=C(NC1CCCN(Cc2ccccc2F)C1)C1CCC1 (stereo not given),2.0,-4.9%,-9.6%,-3.7,-2.9%
Cn1c(N)c(Sc2ccccc2[N+](=O)[O-])c(=O)n(C)c1=O,-2.6,-11.7%,16.6%,-111.6*,-0.7%
CCCN(Cc1cc2ccc(C)cc2[nH]c1=O)C(=O)c1ccccn1,-31.6*,-11.5%,-2.9%,-10.7,-2.6%
Cc1ccc(C)c(OCC(=O)NNC(=O)CCN2CCN(c3ccccc3)CC2)c1,·,·,-12.8%,12.4,·
Cc1cnc(CNC(=O)c2ccc3oc(Cc4ccc(Cl)cc4)nc3c2)cn1,-0.5,37.5%,?,8.0,2.0%
NC(N)=N/N=C/c1cc([N+](=O)[O-])ccc1O,3.7,17.7%,10.7%,-7.5,-7.7%
S=c1[nH]nc(Cc2ccccc2)n1-c1ccc(Cl)cc1,4.1,2.24µM*,3.6%,-5.3,?
COc1ccc(/C(C)=N/Nc2cccc(C(=O)O)c2)cc1OC,-1.0,-2.6%,?,11.6,-23.2%
C[C@H](NC(=O)c1nc[nH]c1C(=O)NCCCCCNC(=O)OC(C)(C)C)C(=O)OC(C)(C)C,-3.4,-52.2%,5.17µM*,21.6,-11.2%
OC1c2ccccc2N=C2CCCN21 (stereo not given),-0.1,16.7%,·,·,7.0%
CO[C@@H]1COC(=O)[C@H]2CCCN2C(=O)[C@@H](C)COC(=O)[C@H](COCc2ccccc2)NC(=O)C/C=C\[C@H]1C,0.5,-1.9%[10 µM],·,·,6.1%[10 µM]

# Screens: PubChem, National Center for Advancing Translational Sciences (NCATS)
